These results are taken from PubChem BioAssay.

Test [1] is described as follows: Wnt pathway potentiators raising nuclear beta-catenin – imaging, WNT3A-conditioned medium, mouse C2C12, NPC library, primary screen (AID 1117326). Also: reference of the scale not given here. Conditions: stronger effect = higher value.
A short description of test [2]: stimulators of insulin release from INS-1E, primary screen, cell-based, 5 mM glucose, NPC library (AID 1117329;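 active = compound raises insulin release from rat beta cells at 5 mM glucose, no numeric limit stated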; also: reference of the scale not given here). Conditions: rat INS-1E insulin secretion, at 10 µM, stronger effect = higher value.
Test [3] in a line: growth inhibition of GSK3B-pretreated HCT116 cells – cell-based, CellTiter-Glo, 0.2 to 20 µM (AID 1117336;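 active = compounds lowering colon cancer cell viability after pretreatment blocking the GSK3B kinase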). Conditions: HCT116 viability after GSK3B inhibitor, at 20 µM, stronger effect = higher value. In general terms: Cellular ATP, detected with luciferase, serves as a proxy for viable cell number.
Test [4] is described as follows: inhibition of endothelial tube formation, primary screen, imaging, VEGF stimulated, CD31 staining, tube area, NPC library (AID 1117340;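 active = compound that reduces growth-factor-driven endothelial tube area in a mixed cell culture, no cutoff stated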). The settings on record: VEGF-stimulated ADSC/ECFC co-culture, at 10 µM, stronger effect = higher value.
Test [5] can be described thus: GLP1 release stimulators, primary, NCI-H716, NPC library (AID 1117341;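 active = compound raises GLP1 secretion from the human gut endocrine cells, with no numeric limit stated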; also: reference of the scale not given here). The settings on record: NCI-H716 cells, at 10 µM, stronger effect = higher value.
A short description of test [6]: HCT116 colon cancer cell growth inhibition, primary screen, CellTiter-Glo luminescence, NPC library (AID 1117342;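 active = compounds that lower survival of HCT116 colon cancer cells in the luminescence readout, no numeric limit stated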). Conditions: at 20 µM (top of the series).
Test [7] can be described thus: reduced SW480 viability measured with CellTiter-Glo, NPC library, primary (AID 1117343;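 active = compounds that lower viability of the colon cancer cells in the luminescence readout, with no numeric limit stated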). Conditions: CellTiter-Glo luminescence; at 20 µM (top of the series).
Test [8] in a line: NPC library primary testing for decreased DLD-1 cell viability via CellTiter-Glo (AID 1117346;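 active = compounds that lower survival of DLD-1 colon cancer cells in the luminescence readout, no cutoff given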). The settings on record: DLD-1 viability, CellTiter-Glo luminescence; at 20 µM (top of the series).

The structures appear in SMILES notation. Activity calls are given as the source filed them. Rule as the data show it, unless noted: active = nuclear beta-catenin stimulation mostly above about 4.2% (no sharp cut-off); inactive = mostly below about 10%.

`CCCCN(CCCC)C(C(N)=O)c1ccc(OC)cc1` (centres undefined): the nuclear beta-catenin stimulation in test [1] (at 10 µM) is 0% (inactive); in test [1] (stimulation, at 2 µM), -1.4%. Besides, in test [2], the insulin secretion stimulation was 36.4% (active). Besides, in test [3], the viability decrease is -5.1% (inactive). The tube area decrease in test [4] was 6.6% (inactive). For the same molecule, in test [5], the GLP1 secretion stimulation is 2.1% (inactive). Besides, the inhibition of viability in test [6] was 30.2% (inactive). Besides, the figures for the viability decrease (inhibition) in test [7] and in test [8] were 10.2% (inactive) and 2.6% (inactive), respectively.

For the molecule `CCCOC(=O)c1ccc(N)cc1`, the nuclear beta-catenin stimulation in test [1] (at 10 µM) was -0.1% (inactive); in test [1] (stimulation, at 2 µM), 0.3%. In test [2], the insulin secretion stimulation was -1.5% (inactive). Also, the viability decrease in test [3] is -4.45% (inactive). The tube area decrease in test [4] is 4.9% (inactive). The GLP1 secretion stimulation in test [5] is -0.1% (inactive). Further, the inhibition of viability in test [6] is 1.8% (inactive). In addition, the viability decrease (inhibition) in test [7] is 110% (active); in test [8], 21.4% (inactive).

Turning to `O=c1[nH]c(=O)n([C@H]2O[C@H](CO)[C@@H](O)[C@@H]2O)cc1/C=C\Br`, the nuclear beta-catenin stimulation in test [1] (at 10 µM) is 0.8% (inactive); in test [1] (stimulation, at 2 µM), -0.6%. For the same molecule, the insulin secretion stimulation in test [2] is 3.5% (inactive). Also, the viability decrease in test [3] was -12.2% (inactive). Also, in test [4], the tube area decrease was -20.7% (inactive). In addition, the GLP1 secretion stimulation in test [5] is 1.5% (inactive). Moreover, the inhibition of viability in test [6] was -27.5% (inactive). Further, the values for the viability decrease (inhibition) in test [7] and in test [8] were -23.9% (inactive) and 2.6% (inactive), respectively.

As for `NS(=O)(=O)c1ccc(Cl)c(S(N)(=O)=O)c1`, the nuclear beta-catenin stimulation was -2.3% (inactive) in test [1] (at 10 µM) and -1% in test [1] (stimulation, at 2 µM). The insulin secretion stimulation in test [2] is -1.3% (inactive). Also, the viability decrease in test [3] was -4.9% (inactive). Moreover, the tube area decrease in test [4] is 12.2% (inactive). Also, the GLP1 secretion stimulation in test [5] is -0.9% (inactive). For the same molecule, in test [6], the inhibition of viability is -6% (inactive). In addition, the viability decrease (inhibition) was -5.6% (inactive) in test [7] and -7.1% (inactive) in test [8].

Regarding `Cc1cccc(OCC(O)CNC(C)(C)C)c1C` (centres undefined), the nuclear beta-catenin stimulation in test [1] (at 10 µM) is -0.4% (inactive); in test [1] (stimulation, at 2 µM), 0.2%. Also, the insulin secretion stimulation in test [2] was 1% (inactive). Moreover, the viability decrease in test [3] is -0.4% (inactive). Further, the tube area decrease in test [4] is 18.2% (inactive). Further, the GLP1 secretion stimulation in test [5] is -1% (inactive). Further, in test [6], the inhibition of viability is 23.8% (inactive). Further, the viability decrease (inhibition) in test [7] is 24.5% (inactive); in test [8], 8.8% (inactive).

For the molecule `Cc1c(C(=O)NCCO)[n+](=O)c2ccccc2n1[O-]`, the nuclear beta-catenin stimulation is 5% (inactive) in test [1] (at 10 µM) and 3% in test [1] (stimulation, at 2 µM). The insulin secretion stimulation in test [2] was -1.6% (inactive). Moreover, the viability decrease in test [3] is -6.4% (inactive). Also, the tube area decrease in test [4] is 14% (inactive). In test [5], the GLP1 secretion stimulation was -0.4% (inactive). The inhibition of viability in test [6] was 0.3% (inactive). For the same molecule, the viability decrease (inhibition) in test [7] was -17.1% (inactive); in test [8], -6.2% (inactive).

On to `O=C(OCc1ccccc1)c1ccc(O)cc1`, for which the nuclear beta-catenin stimulation in test [1] (at 10 µM) is 4.1% (inactive); in test [1] (stimulation, at 2 µM) it was -0.1%. Further, the insulin secretion stimulation in test [2] was 0.1% (inactive). The viability decrease in test [3] is -24.5% (inactive). For the same molecule, the tube area decrease in test [4] was -8.2% (inactive). In addition, the GLP1 secretion stimulation in test [5] is 0.1% (inactive). In addition, in test [6], the inhibition of viability was 16.1% (inactive). Further, the viability decrease (inhibition) in test [7] is 12.9% (inactive); in test [8], 14.4% (inactive).

Regarding `N#C/C(=C1\SCC(c2ccccc2Cl)S1)n1ccnc1` (centres undefined), the nuclear beta-catenin stimulation in test [1] (at 10 µM) is 2% (inactive); in test [1] (stimulation, at 2 µM) it was 2.6%. For the same molecule, in test [2], the insulin secretion stimulation is -2.4% (inactive). In addition, the viability decrease in test [3] was 13.1% (inactive). Also, the tube area decrease in test [4] was 21.9% (inactive). Also, in test [5], the GLP1 secretion stimulation was 0.1% (inactive). Also, the inhibition of viability in test [6] was 21.7% (inactive). Also, the viability decrease (inhibition) was 85.4% (active) in test [7] and 35.2% (inactive) in test [8].

Take `O=S(=O)(O)c1ccc2nc(-c3ccccc3)[nH]c2c1`: the nuclear beta-catenin stimulation is 0.1% (inactive) in test [1] (at 10 µM) and 0.5% in test [1] (stimulation, at 2 µM). Moreover, in test [2], the insulin secretion stimulation was -0.6% (inactive). For the same molecule, the viability decrease in test [3] was 5.35% (inactive). In test [4], the tube area decrease is -26.3% (inactive). In test [5], the GLP1 secretion stimulation is 1.9% (inactive). Moreover, the inhibition of viability in test [6] was 6.9% (inactive). Moreover, the viability decrease (inhibition) in test [7] is 10.6% (inactive); in test [8] it was -0.25% (inactive).

On to `NCCCC[C@H](N)C(=O)O`, for which the nuclear beta-catenin stimulation in test [1] (at 10 µM) was 1.6% (inactive); in test [1] (stimulation, at 2 µM), 2%. In addition, in test [2], the insulin secretion stimulation was -2.1% (inactive). In addition, the viability decrease in test [3] is 1.2% (inactive). Moreover, the tube area decrease in test [4] is -14.1% (inactive). Further, the GLP1 secretion stimulation in test [5] was -3.9% (inactive). In test [6], the inhibition of viability is -2.6% (inactive). Also, the viability decrease (inhibition) was 12.8% (inactive) in test [7] and -0.6% (inactive) in test [8].

Consider `Cc1ccccc1C(=O)N1CC/C(=N\OS(=O)(=O)O)c2ccc(Cl)cc21`, for which the nuclear beta-catenin stimulation in test [1] (at 10 µM) was 0.7% (inactive); in test [1] (stimulation, at 2 µM), -1.3%. Moreover, in test [2], the insulin secretion stimulation was 3.05% (inactive). The viability decrease in test [3] is 19.7% (inactive). Also, the tube area decrease in test [4] is -2.3% (inactive). Further, in test [5], the GLP1 secretion stimulation was 3.1% (inactive). The inhibition of viability in test [6] is 1.4% (inactive). The viability decrease (inhibition) in test [7] was -15.6% (inactive); in test [8] it was -6.4% (inactive).

In the case of `CCCCC(=O)O[C@H]1CC[C@H]2[C@@H]3CCc4cc(O)ccc4[C@@H]3CC[C@]12C`, the nuclear beta-catenin stimulation in test [1] (at 10 µM) is -0.4% (inactive); in test [1] (stimulation, at 2 µM) it was -0.3%. Moreover, the insulin secretion stimulation in test [2] was 1.2% (inactive). In addition, the viability decrease in test [3] was 99.1% (active). Moreover, the tube area decrease in test [4] was 108% (active). For the same molecule, the GLP1 secretion stimulation in test [5] was -4.2% (inactive). Also, the inhibition of viability in test [6] is 91.3% (active). The viability decrease (inhibition) was 103% (active) in test [7] and 74.4% (active) in test [8].

Turning to `NCCNc1cccc2ccccc12`, the nuclear beta-catenin stimulation in test [1] (at 10 µM) was 1.9% (inactive); in test [1] (stimulation, at 2 µM), 1.1%. Further, in test [2], the insulin secretion stimulation was 1.9% (inactive). In addition, the viability decrease in test [3] was -5.55% (inactive). Also, the tube area decrease in test [4] was -35.7% (inactive). Also, in test [5], the GLP1 secretion stimulation was 0.6% (inactive). Moreover, the inhibition of viability in test [6] is 17.2% (inactive). The viability decrease (inhibition) is 51.5% (active) in test [7] and 7.9% (inactive) in test [8].

Take `CCC(=O)O[C@]1(C(=O)COC)[C@@H](C)C[C@H]2[C@@H]3CCC4=CC(=O)C=C[C@]4(C)C3(F)[C@@H](O)C[C@@]21C` (some centres undefined): the nuclear beta-catenin stimulation is 1.5% (inactive) in test [1] (at 10 µM) and 0.5% in test [1] (stimulation, at 2 µM). In addition, the insulin secretion stimulation in test [2] is 1.1% (inactive). In test [3], the viability decrease was -69.2% (inactive). Besides, the tube area decrease in test [4] is 6.6% (inactive). Moreover, the GLP1 secretion stimulation in test [5] is -0.3% (inactive). The inhibition of viability in test [6] was -4.8% (inactive). Also, the viability decrease (inhibition) in test [7] was 6% (inactive); in test [8], -2.9% (inactive).

Consider `CCc1oc2ccccc2c1C(=O)c1cc(I)c(O)c(I)c1`, for which the nuclear beta-catenin stimulation was 4.9% (inactive) in test [1] (at 10 µM) and 0.4% in test [1] (stimulation, at 2 µM). For the same molecule, the insulin secretion stimulation in test [2] is -1.6% (inactive). Moreover, the viability decrease in test [3] is 98.7% (active). Further, the tube area decrease in test [4] is 108% (active). Further, the GLP1 secretion stimulation in test [5] is -3.6% (inactive). Also, in test [6], the inhibition of viability was 99% (active). The figures for the viability decrease (inhibition) in test [7] and in test [8] were 101% (active) and 102% (active), respectively.

As for `CCOC(=O)C(C#N)=C(c1ccccc1)c1ccccc1`, the nuclear beta-catenin stimulation in test [1] (at 10 µM) was 0.9% (inactive); in test [1] (stimulation, at 2 µM), 1.8%. Besides, the insulin secretion stimulation in test [2] is 6.6% (inactive). The viability decrease in test [3] is -0.55% (inactive). For the same molecule, the tube area decrease in test [4] is 2.6% (inactive). The GLP1 secretion stimulation in test [5] was -0.1% (inactive). Further, the inhibition of viability in test [6] is 26.4% (inactive). Also, the viability decrease (inhibition) in test [7] is 18.9% (inactive); in test [8], 15.2% (inactive).
